Screening data: PubChem BioAssay, National Center for Advancing Translational Sciences (NCATS)
Most compounds without a hit are left out; they make up all but 3.1% or so of the library.
Tb PFK inh = T. brucei PFK enzyme inhibition; O15648; T. brucei PFK, ADP-Glo luminescence; Potency, µM (top dose mostly 57.5 µM), for the others: at the highest dose activity, negative = inhibition, usual class: inhibitors; 330,000 compounds, 0.17% hits; AID 485367;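 further: 0% = uninhibited 1x PFK enzyme wells and -100% = no-enzyme wells; nearly all actives have a fitted effect of over 60% in size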
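PFK 1.25 nM, F6P 0.5 mM, ATP 0.1 mM, 0.1 M TEA pH 8.0, 5 mM MgCl2, 0.01% Tween20, 0.1% BSA; 45 min RT. ADP-Glo readout. qHTS titration up to 57 uM; curves fitted, compounds curve-classed.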
VDR inhibitor = inhibitors of human vitamin D receptor; VDR-SRC2-3 peptide fluorescence polarization, 2 h; 400,000 compounds, 0.93% hits; Potency, µM, without a hit: max response, negative = inhibition, hits mostly inhibitors; further: on the % scale 0 is the no-effect control and ±100 the full control effect
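Reagent solutions, kept cold and dark, are dispensed first; compounds are then pinned in at 23 nl, plates briefly spun, and incubated 2 h at ambient temperature. Inhibition of VDR–SRC2-3 peptide binding is read by fluorescence polarization.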
ASM inhibitor = human S-ASM enzyme inhibition; P17405; placental ASM, HMU-PC fluorogenic substrate, 60 min; Potency, µM (doses to about 57.5 µM), for the others: top-dose activity change, negative = inhibition, most hits filed as inhibitors; 340,000 compounds, 0.006% hits; AID 504937
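qHTS format. ASM enzyme prepared from human placenta hydrolyses the fluorogenic substrate HMU-PC0 (9 uM final) over 60 min at 37 °C after a 10 min compound preincubation.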
Pin1 inh = inhibitors of human Pin1 | Q13526 | Pin1 FP peptide displacement, HiFluor488, 10 min | Potency, µM (series often up to 115 µM), without a hit: top-dose activity, negative = inhibition, usual class: inhibitors | 390,000 compounds, 0.009% hits; active means well fitted inhibition curve with a large enough effect in the polarisation, with a control signal flat, not every such curve was filed as active; inconclusive means small, poorly fitted or top-dose-only effect, or effect the other way, or a change in a side signal; inactive means no such curve, though single readings can be large or run the other way; the % refers to the polarisation; further: on the % scale 0 is the no-effect control and ±100 the full control effect
TDP1 inh = blocks human tyrosyl-DNA phosphodiesterase 1. Q9NUW8. recombinant TDP1, AlphaScreen DNA substrate cleavage. Potency, µM (titrated, usually from 130 µM), inactives show top-dose activity change, negative = inhibition, most hits filed as inhibitors. 350,000 compounds, 0.28% hits. AID 485290; further: on the % scale 0 is the no-effect control and ±100 the full control effect; nearly all actives have a fitted effect of over 40% in size
Target sequence (Q9NUW8 whole entry, looked up): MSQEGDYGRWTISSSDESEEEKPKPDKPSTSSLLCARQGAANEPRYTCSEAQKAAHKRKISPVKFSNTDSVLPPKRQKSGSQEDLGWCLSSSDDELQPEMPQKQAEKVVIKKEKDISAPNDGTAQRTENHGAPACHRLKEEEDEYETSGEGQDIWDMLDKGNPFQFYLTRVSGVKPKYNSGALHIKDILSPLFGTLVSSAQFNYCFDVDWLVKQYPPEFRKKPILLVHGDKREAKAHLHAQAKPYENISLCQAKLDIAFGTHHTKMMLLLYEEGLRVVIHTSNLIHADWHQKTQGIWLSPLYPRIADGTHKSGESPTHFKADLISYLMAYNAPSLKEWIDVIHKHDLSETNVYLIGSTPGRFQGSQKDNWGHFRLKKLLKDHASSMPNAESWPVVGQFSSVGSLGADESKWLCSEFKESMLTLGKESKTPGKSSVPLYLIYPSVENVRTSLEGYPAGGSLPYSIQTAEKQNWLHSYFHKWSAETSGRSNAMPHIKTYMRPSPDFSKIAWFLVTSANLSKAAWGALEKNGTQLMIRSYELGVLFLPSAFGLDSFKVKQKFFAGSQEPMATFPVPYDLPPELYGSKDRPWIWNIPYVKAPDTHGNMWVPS
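Recombinant E. coli-expressed Tdp1 (1 nM) preincubated with compound 15 min at RT, then 5'-biotin/3'-phosphotyrosine-FITC DNA substrate (15 nM) added for 5 min. AlphaScreen beads (10 ug/ml) added, 10 min RT; tyrosine-FITC cleavage read as signal loss.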
PLK1 PBD inh = blocks phosphopeptide binding to human PLK1 polo-box domain; P53350; Plk1 PBD binding of FITC phosphopeptide, fluorescence polarization; Potency, µM, inactives show max response, negative = inhibition, hits mostly inhibitors; 360,000 compounds, 2.8% hits; further: series mostly up to about 57 µM; on the % scale 0 is the no-effect control and ±100 the full control effect; nearly all actives have a fitted effect of over 65% in size
Starred values were filed as active, the others as inactive; ? = inconclusive; nt = not tested or not shown; [ ] = dose if it differs, or a comment. Unless noted, the call rests on the fitted dose curve; in most records, active means well fitted curve in the direction sought with a large enough effect; inconclusive means small, poorly fitted or top-dose-only effect, or another doubt; inactive means no such curve, though single readings can be large; an effect the other way counts as inactive or inconclusive. Potency means the concentration at half of the fitted maximal effect.

SMILES	Tb PFK inh	VDR inhibitor	ASM inhibitor	Pin1 inh	TDP1 inh	PLK1 PBD inh
Cn1cccc1/C=N/NC(=O)c1ccncc1	2%	8%	-1%	1%	5%	0%
CCN(CCCCO)c1nc(C)nc2c1c(C)c(C)n2-c1c(C)cc(C)cc1C	nt	?	nt	nt	22%	nt
Nc1ccccc1N=Nc1ccccc1N	2%	-19%	1%	?	nt	-8%
CCOc1cc(/C=C2/C(=N)N3C(=NC2=O)SN=C3S(=O)(=O)C(C)C)ccc1OC(=O)c1ccco1	0%	?	?	24%	4%	27µM*
COc1cc(OC)c(C2CC(=O)N3CN(C)CSC3=C2C#N)cc1OC (stereo not drawn)	-14%	?	5%	1%	1%	15µM*
O=C(Nc1cc(S(=O)(=O)N2CCOCC2)ccc1N1CCOCC1)c1ccc(S(=O)(=O)N2CCCCC2)cc1	-2%	-3%	-7%	15%	6%	0%
COc1cccc(NC(=O)CN2C(=O)C3(SCC(=O)N3c3cc(C)cc(C)c3)c3ccccc32)c1 (stereo not drawn)	nt	13%	nt	38%	-2%	nt
Cc1ccc(C(=O)CCS(=O)(=O)c2ccc(F)cc2)cc1	-14%	25µM*	-2%	2%	3%	9.5µM*
CC1(C)OC(=O)N(CC(=O)Nc2ccccc2)C1(C)O (stereo not drawn)	-18%	-13%	2%	-14%	0%	27µM*
CCOc1c(Cl)cc(CNc2ccc3[nH]c(=O)[nH]c3c2)cc1OC	nt	6%	nt	-5%	9%	nt
CC(C)(C)C(=O)CSc1nc2ccsc2c(=O)n1Cc1ccccc1Cl	nt	-1%	nt	0%	-4%	nt
COc1ccc(C)cc1Nc1nc(C)nc2sc(C)cc12	1%	?	-5%	-5%	nt	30µM*
Cc1ncc([N+](=O)[O-])n1CCOC(=O)NC(NCc1cccnc1)C(Cl)(Cl)Cl (stereo not drawn)	3%	?	5%	-3%	-1%	27µM*
O=c1[nH]nc(N2CCOCC2)c(=O)[nH]1	-7%	?	-1%	-1%	-1%	4.7µM*
CC(OC(=O)c1ccccc1C(=O)N(C)c1ccccc1)C(=O)Nc1ccc(C(N)=O)cc1 (stereo not drawn)	0%	-4%	-2%	3%	4%	-8%
COc1cc(CNCCSc2nnnn2C)ccc1OCc1ccccc1C	nt	-10%	nt	3%	2%	nt
O=C(COC(=O)c1cc2c(s1)CCCC2)Nc1ccc(Cl)cn1	-2%	-4%	-3%	-3%	1%	-16%
C/C=C/COc1nc2c(c(=O)n(C)c(=O)n2C)n1C	2%	-15%	-2%	2%	0%	3µM*
Cc1ccc(N2CC(NC(=O)c3cccs3)CC2=O)cc1C (stereo not drawn)	nt	5%	nt	-10%	0%	nt
Cc1ccc(O)c(C(=O)c2cnn(-c3ccccc3)c2)c1	1%	?	-1%	5%	1%	3.4µM*
CCCCn1c(N)c(N(Cc2ccccc2OC)C(=O)CSCC(=O)Nc2cccc(C)c2)c(=O)[nH]c1=O	1%	-19%	123%	12%	1%	30µM*
COC/C=C/C1=CC2=CC(=O)C(C)(OC(=O)c3cnc4ccccc4n3)C(=O)C2=CN1c1ccccc1 (stereo not drawn)	5%	-29%	-3%	?	4%[21 µM]	-9%
COc1ccc(-c2nc3nc(C)cc(Nc4ccc(C(C)=O)cc4)n3n2)cc1	nt	25%	nt	36%	0%	nt
Cc1oc2ccc(O)c(CN3CCN(Cc4ccccc4)CC3)c2c1C(=O)Nc1cccc(Cl)c1C	nt	12%	nt	-7%	-4%	nt
CC(NC(=O)C(=O)N1CCOCC1)C(c1cccs1)N1CCN(c2ccccc2)CC1 (stereo not drawn)	2%	-27%	-1%	-3%	3%	21µM*
SMILES	Tb PFK inh	VDR inhibitor	ASM inhibitor	Pin1 inh	TDP1 inh	PLK1 PBD inh
CCOC(=O)Cn1c(=O)cc(C)c2ccccc21	-1%	?	5%	-4%	3%	3.4µM*
O=S(=O)(c1ccc2c(c1)OCCO2)N1CCN(S(=O)(=O)c2cccc3cccnc23)CC1	nt	nt	nt	23%	nt	nt
Cc1ccc(S(=O)(=O)N(CC(=O)O)Cc2ccco2)cc1	-10%	0%	-1%	-2%	22µM*	-29%
Cc1ccc(C(=O)Nc2nc(=O)n(C(=O)c3ccccc3C)s2)cc1	-3%	22µM*	0%	-4%	2%	?
O=C(O)C1Nc2c(O)cccc2C2C=CCC12 (stereo not drawn)	?	14%	-15%	nt	nt	27µM*
COCCNC(=O)CSCc1nc(-c2ccc(SC)cc2)oc1C	-1%	25%	-2%	6%	7%	-6%
Cc1ccc(OCC(=O)Nc2cc(C(=O)O)cc(C(=O)O)c2)cc1C	?	18µM*	17%	4%	4%	3µM*
Cc1ccc2c(Cl)cc(Cl)c(OCC(=O)N3CCCC3)c2n1	-2%	-25%	6%	-5%	3%	27µM*
Cc1cc(N2C(=O)C3C4C=CC(C4)C3C2=O)ccc1NC(=O)c1cccs1 (stereo not drawn)	?	-22%	6%	0%	13µM*	-15%
CCOc1ccccc1-c1nnc2n1N=C(c1ccccc1OC)CS2	nt	nt	nt	-2%	14%	nt
O=C(CNC(=O)C1CCCCC1)OC(C(=O)Nc1cc(C(F)(F)F)ccc1Cl)c1ccccc1 (stereo not drawn)	nt	nt	nt	0%	0%	nt
O=C(O)CNC(=O)c1ccc(OC(F)F)cc1	-1%	12%	-3%	-11%	-2%	1%
COc1ccccc1NS(=O)(=O)c1cc(NC(=O)C2CCC2)ccc1N1CCCCC1	2%	?	-10%	9%	nt	6µM*
Cc1sc(NC(=O)CS(=O)(=O)c2ccccc2)c(C#N)c1C	-12%	-13%	-2%	0%	-14%[0.505 µM]	-9%
CC(=O)N1CCOc2cc(S(=O)(=O)NCc3ccccc3Cl)c(Cl)cc21	-1%	-2%	nt	-12%	6.3µM*	nt
CC(C)(C)c1ccc(O)c(N=Cc2cc3c(cc2[N+](=O)[O-])OCO3)c1	-4%	?	-3%	0%	nt	27µM*
O=C(O)c1ccc(N/N=C/C2=Cc3ccccc3OC2)cc1	1%	-18%	29%	-3%	2%	24µM*
CCCCN(c1ccccc1)c1ncnc2c1cnn2-c1ccc(Cl)cc1	nt	-11%	nt	0%	2%	nt
COC1=CC(=O)c2ccccc2C1=O	0%	-14%	-1%	-3%	2%	-19%
O=C(N/N=C/C(Br)=C\c1ccccc1)c1cccs1	-4%	4%	-8%	-1%	9%	-10%
CCc1ccccc1N(CC)C(=O)C(=O)Nc1ccc2nc3n(c(=O)c2c1)CCCCC3	nt	2%	nt	-1%	0%	nt
O=C(CCN1CCCCC1)c1ccccc1	0%	-10%	1%	-1%	9%	15µM*
CCOC(=O)c1c(NC(=O)/C=C\C(=O)O)sc(C)c1-c1ccccc1	2%	-26%	15%	4%	6%	21µM*
